From PubChem BioAssay (NCATS)
Records with an inconclusive call do not appear. Entries that show only a call come without a potency. Values without a mark were called inactive. Activity calls are given as the source filed them. Calls come from the whole dose curve; as a rule, active = well fitted inhibition curve with a large enough effect; inconclusive = small, poorly fitted or top-dose-only effect; inactive = no such curve, though single readings can be large or run the other way. Residues, ends and D or L forms follow the SMILES beside them.

test: BET inhibitor-based combinations targeting novel dependencies in MECOM-rearranged (r) AML: UCSD-AML1 cell line (AID 2202235); conditions: UCSD-AML1 AML cells viability, CellTiter-Glo, 48 h; series mostly up to 46 µM; note: nearly all actives have a fitted effect of over 40% in size
Method in brief: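 Cells were plated at 500 per well and exposed to each drug across an 11-point dose range for 48 hr at standard incubator conditions. Viability was read by CellTiter-Glo luminescence, and activity was expressed as AUC and per-cell-line Z-transformed AUC.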
Potency is the fitted concentration of half-maximal effect.

SMILES	Potency	viability (% of control)
CN(C)c1ccc(O)c2c1C[C@H]1C[C@H]3[C@H](N(C)C)C(=O)C(C(N)=O)=C(O)[C@@]3(O)C(=O)C1=C2O	inactive	
N[C@@H](CCC(=O)O)C(=O)N[C@@H](Cc1c[nH]c2ccccc12)C(=O)O (H-Glu-Trp-OH)	inactive	
CCCCN(CCCC)CCC(O)c1cc2c(Cl)cc(Cl)cc2c2cc(C(F)(F)F)ccc12 (centres undefined)	26.3 µM (active)	
CCn1c(=O)c(-c2ccc(-c3cncc(C)n3)cc2Cl)cc2cnc(NCCC3CCN(C)CC3)nc21		99.8% [at 5.12 µM]
C[C@@H](O)[C@@H](C)Oc1nc(Nc2ccc(S(=N)(=O)C3CC3)cc2)ncc1C(F)(F)F (some centres undefined)	20.9 µM (active)	
Cc1[nH]c(/C=C2\C(=O)Nc3ccc(S(=O)(=O)Cc4c(Cl)cccc4Cl)cc32)c(C)c1C(=O)N1CCC[C@@H]1CN1CCCC1	8.33 µM (active)	
Cc1ccc(-c2nc(N)nc3c2nnn3Cc2cccc(CO[C@H]3CCOC3)n2)o1	inactive	
Cc1c(-c2c(-c3ccc(F)o3)sc3ncnc(O[C@@H](Cc4ccccc4OCc4ccnn4CC(F)(F)F)C(=O)O)c23)ccc(OCCN2CCN(C)CC2)c1Cl	1.32 µM (active)	
Fc1cccc(-n2cnc3c(NCc4nc5c(F)c(F)ccc5[nH]4)nc(N4CCOCC4)nc32)c1	0.296 µM (active)	
CCNC(=O)Nc1ccc(Oc2ncnc(N)c2/C=N/OC)cc1Cl	23.5 µM (active)	
O=c1oc2c(C3OCCCO3)c(O)ccc2c2c1CNCC2	inactive	
COC(=O)[C@H](CCCN=C(N)N)NS(=O)(=O)c1ccc(C)cc1	inactive	
C[C@@H]1CC[C@@]2(OC1)OC1CC3C4CC=C5CC(O)CCC5(C)C4CCC3(C)C1[C@@H]2C (some centres undefined)	inactive	
CNC(=O)c1ccc(N2C(=S)N(c3ccc(C#N)c(C(F)(F)F)c3)C(=O)C2(C)C)cc1F	inactive	
Cc1ccc(-c2ccc(C)cn2)nc1	inactive	
Cc1ccc(F)c(NC(=O)Nc2ccc(-c3cccc4[nH]nc(N)c34)cc2)c1	16.6 µM (active)	
COc1cc(OCc2cccc(-c3ccccc3)c2C)cc(OC)c1CN1CCCC[C@H]1C(=O)O	inactive	
COc1ccc2[nH]c(C(=O)N3CCC(CC(C)(C)O)CC3)cc2c1	inactive	
CCC(=O)N1CCOc2c(cc(-c3cc(OC)cc(OC)c3)cc2C(=O)N[C@H]2CCCN(C)C2)C1	20.9 µM (active)	
CONC(=O)Nc1ccc(-c2sc3c(c2CN(C)C)c(=O)n(-c2ccc(OC)nn2)c(=O)n3Cc2c(F)cccc2F)cc1	inactive	
Nc1ncccc1-c1nc2ccc(-c3ccccc3)nc2n1-c1ccc(C2(N)CCC2)cc1	16.6 µM (active)	
COc1c(Nc2ncc(Cl)c(N[C@H]3[C@H](C(N)=O)[C@@H]4C=C[C@@H]3C4)n2)ccc2c1CCC(N1CCOCC1)CC2 (some centres undefined)	inactive	
COc1cc(NS(C)(=O)=O)ccc1Nc1c2ccccc2nc2ccccc12	0.417 µM (active)	
Cc1ccc([C@@H]2O[C@H](CO)[C@@H](O)[C@H](O)[C@H]2O)cc1Cc1ccc(-c2ccc(F)cc2)s1	inactive	
C[C@H]1CN(C2COC2)CCN1c1ccc(Nc2cc(-c3ccnc(N4CCn5c(cc6c5CC(C)(C)C6)C4=O)c3CO)cn(C)c2=O)nc1	inactive	
O=C(Nc1cccc(Nc2ncc(Br)c(NCCc3cnc[nH]3)n2)c1)N1CCCC1	1.18 µM (active)	
CCOC(=O)[C@H](CCc1ccccc1)N[C@H]1CCc2ccccc2N(CC(=O)O)C1=O	inactive	
Cc1c(CN2CCN(C(=O)[C@H](C)O)CC2)sc2c(N3CCOCC3)nc(-c3cnc(N)nc3)nc12	0.0525 µM (active)	
CCN(CC)CCNc1ccc(C)c2sc3ccccc3c(=O)c12	16.6 µM (active)	
